Experimental data taken from PubChem BioAssay (EPA / NIEHS).
Activity calls are given as the source filed them. Rule for the calls: active = hit-call score of the fitted dose curve at least 0.9, where 1 is the maximum; inactive = score below 0.9.

Legend:
Conditions in all cases: mRNA level, 48 h; actives raise or lower the signal
[1] = read-out: Lipoprotein lipase (LPL), LPL (gene 4023); assay: LTEA_HepaRG_LPL: Life Technologies and Expression Analysis (LTEA) Assay for Lipoprotein lipase (LPL) using HepaRG (AID 2283515)
Outline: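 Differentiated human HepaRG cells in serum-free induction medium were exposed in duplicate for 48 h to eight half-log concentrations (top 100 uM) in 0.5% DMSO. LPL mRNA was quantified by TaqMan qRT-PCR, normalized to ACTB, GAPDH and POLR2A.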

[2] = read-out: MicroRNA 122 (MIR122), gene 406906; assay: LTEA_HepaRG_MIR122: Life Technologies and Expression Analysis (LTEA) Assay for MicroRNA 122 (MIR122) using HepaRG (AID 2283516); note: the transcript read is the microRNA miR-122
Outline: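 HepaRG plated 48 h, switched to serum-free induction medium, then treated in duplicate for 48 h (100 uM top, half-log steps, 0.5% DMSO vehicle). RNA isolated, qRT-PCR performed, concentration-response fitted both directions relative to DMSO.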

[3] = read-out: matrix metalloproteinase-10 (MMP10), MMP10 (gene 4319); assay: LTEA_HepaRG_MMP10: Life Technologies and Expression Analysis (LTEA) Assay for matrix metalloproteinase-10 (MMP10) using HepaRG (AID 2283517)
Outline: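 HepaRG, collagen I, ~100,000 cells/well; serum-free induction medium; 48 h exposure, duplicate, 8-pt half-log to 100 uM, 0.5% DMSO. Readout: TaqMan qRT-PCR, normalized to ACTB/GAPDH/POLR2A; bidirectional fit vs DMSO.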

MYC, MYC (gene 4609) = assay: LTEA_HepaRG_MYC: Life Technologies and Expression Analysis (LTEA) Assay for MYC using HepaRG (AID 2283518)
Outline: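 Differentiated HepaRG cells exposed 48 h in serum-free induction medium to 8 concentrations (top 100 uM, half-log steps; 0.5% DMSO), duplicate. MYC mRNA measured by Fluidigm qRT-PCR, normalized to ACTB, GAPDH, POLR2A; bidirectional fit versus DMSO.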

[4] = read-out: matrix metalloproteinase-3 (MMP3), MMP3 (gene 4314); assay: LTEA_HepaRG_MMP3: Life Technologies and Expression Analysis (LTEA) Assay for matrix metalloproteinase-3 (MMP3) using HepaRG (AID 2283519)
Outline: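 Differentiated human HepaRG cells, plated 48 h on collagen I, were exposed in duplicate for 48 h in serum-free induction medium to eight half-log concentrations up to 100 uM in 0.5% DMSO. MMP3 mRNA was quantified by TaqMan qRT-PCR, normalised to ACTB, GAPDH and POLR2A.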

[5] = read-out: Paternally Expressed 10 (PEG10), PEG10 (gene 23089); assay: LTEA_HepaRG_PEG10: Life Technologies and Expression Analysis (LTEA) Assay for Paternally Expressed 10 (PEG10) using HepaRG (AID 2283520)
Outline: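 HepaRG, 48 h post-plating → serum-free induction medium → 48 h chemical exposure (duplicate, 8-pt, max 100 uM, half-log, 0.5% DMSO) → lysis in RLT → TaqMan qRT-PCR for PEG10, ACTB/GAPDH/POLR2A normalisation.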

[6] = read-out: Protein phosphatase 2A (PPP2R4), PTPA (gene 5524); assay: LTEA_HepaRG_PPP2R4: Life Technologies and Expression Analysis (LTEA) Assay for Protein phosphatase 2A (PPP2R4) using HepaRG (AID 2283522)
Outline: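 Readout is PPP2R4 transcript level by microfluidic qRT-PCR after 48 h chemical treatment of human HepaRG liver cells. Concentrations spanned 100 uM downward in half-log steps; gain or loss of signal was fitted relative to DMSO.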

[7] = read-out: Phosphatase and tensin (PTEN), PTEN (gene 5728); assay: LTEA_HepaRG_PTEN: Life Technologies and Expression Analysis (LTEA) Assay for Phosphatase and tensin (PTEN) using HepaRG (AID 2283523)
Outline: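 Differentiated human HepaRG cells, plated 48 h then switched to serum-free induction medium, were exposed in duplicate for 48 h to eight half-log concentrations up to 100 uM in 0.5% DMSO. PTEN mRNA measured by TaqMan qRT-PCR, normalized to ACTB/GAPDH/POLR2A, bidirectional fit versus DMSO.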

[8] = read-out: solute carrier (SLC22A1), SLC22A1 (gene 6580); assay: LTEA_HepaRG_SLC22A1: Life Technologies and Expression Analysis (LTEA) Assay for solute carrier (SLC22A1) using HepaRG (AID 2283524)
Outline: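 Human HepaRG cells were plated 48 h, switched to serum-free induction medium, then exposed in duplicate for 48 h to 8-point half-log series from 100 uM in 0.5% DMSO. SLC22A1 mRNA measured by qRT-PCR, normalized to ACTB/GAPDH/POLR2A, fitted bidirectionally versus DMSO.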

[9] = read-out: Pyruvate Dehydrogenase Kinase 4 (PDK4), PDK4 (gene 5166); assay: LTEA_HepaRG_PDK4: Life Technologies and Expression Analysis (LTEA) Assay for Pyruvate Dehydrogenase Kinase 4 (PDK4) using HepaRG (AID 2283525)
Outline: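 Differentiated human HepaRG cells, pre-cultured 48 h, were exposed in duplicate for 48 h in serum-free induction medium to eight half-log concentrations up to 100 uM in 0.5% DMSO. PDK4 mRNA was quantified by qRT-PCR, normalized to ACTB, GAPDH and POLR2A, bidirectional fitting versus DMSO.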

[10] = read-out: NAD(P)H dehydrogenase [quinone] 1 (NQO1), NQO1 (gene 1728); assay: LTEA_HepaRG_NQO1: Life Technologies and Expression Analysis (LTEA) Assay for NAD(P)H dehydrogenase [quinone] 1 (NQO1) using HepaRG (AID 2283526)
Outline: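 HepaRG, 48 h post-plating → serum-free induction medium → test chemical 48 h (duplicate, 100 uM top, half-log x8, 0.5% DMSO) → RNA isolation → qRT-PCR, ACTB/GAPDH/POLR2A normalization; bidirectional curve fit vs DMSO baseline.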

[11] = read-out: Nuclear factor erythroid 2-related factor 2 (Homo sapiens) (UniProt Q16236); assay: LTEA_HepaRG_NFE2L2: Life Technologies and Expression Analysis (LTEA) Assay for Nuclear factor erythroid 2-related factor 2 (NFE2L2) Transcription Factor using HepaRG (AID 2283527);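 note: TaqMan qRT-PCR transcript level normalised to ACTB GAPDH and POLR2A housekeeping genes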
Outline: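 Differentiated human HepaRG cells in serum-free induction medium were exposed for 48 h to eight concentrations (top 100 uM, half-log dilutions, 0.5% DMSO), in duplicate. NFE2L2 mRNA was quantified by TaqMan qRT-PCR, normalized to ACTB, GAPDH and POLR2A, with bidirectional fitting versus DMSO.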

[12] = read-out: succinate dehydrogenase complex iron sulfur subunit B (SDHB), SDHB (gene 6390); assay: LTEA_HepaRG_SDHB: Life Technologies and Expression Analysis (LTEA) Assay for succinate dehydrogenase complex iron sulfur subunit B (SDHB) using HepaRG (AID 2283528)
Outline: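 HepaRG cells (~100,000/well, plated 48 h) exposed in duplicate for 48 h in serum-free induction medium to 8-point half-log series from 100 uM in 0.5% DMSO; mRNA by qRT-PCR normalised to ACTB, GAPDH, POLR2A; bidirectional fit versus DMSO.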

[13] = read-out: Signal transducer and activator of transcription 3 (Homo sapiens) (UniProt P40763); assay: LTEA_HepaRG_STAT3: Life Technologies and Expression Analysis (LTEA) Assay for Signal transducer and activator of transcription (STAT3) using HepaRG (AID 2283529)
Outline: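 Differentiated human HepaRG cells in serum-free induction medium were exposed in duplicate for 48 h to eight half-log concentrations up to 100 uM in 0.5% DMSO. STAT3 mRNA was quantified by TaqMan qRT-PCR, normalized to ACTB, GAPDH and POLR2A, and fitted bidirectionally against DMSO.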

[14] = read-out: solute carrier (SLCO1B1), SLCO1B1 (gene 10599); assay: LTEA_HepaRG_SLCO1B1: Life Technologies and Expression Analysis (LTEA) Assay for solute carrier (SLCO1B1) using HepaRG (AID 2283530)
Outline: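 Differentiated human HepaRG cells were exposed for 48 h in serum-free induction medium to eight half-log concentrations, top 100 uM, in 0.5% DMSO. SLCO1B1 mRNA was measured by qRT-PCR, normalized to ACTB, GAPDH and POLR2A, and fitted bidirectionally against DMSO.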

[15] = read-out: Transforming Growth Factor (TGFA), TGFA (gene 7039); assay: LTEA_HepaRG_TGFA: Life Technologies and Expression Analysis (LTEA) Assay for Transforming Growth Factor (TGFA) using HepaRG (AID 2283532)
Outline: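 Differentiated human HepaRG cells, plated 48 h then switched to serum-free induction medium, were exposed in duplicate for 48 h to 8-point half-log series from 100 uM in 0.5% DMSO. TGFA mRNA measured by qRT-PCR, normalized to ACTB/GAPDH/POLR2A, bidirectional fit versus DMSO.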

[16] = read-out: Transforming Growth Factor (TGFB1), TGFB1 (gene 7040); assay: LTEA_HepaRG_TGFB1: Life Technologies and Expression Analysis (LTEA) Assay for Transforming Growth Factor (TGFB1) Transporter using HepaRG (AID 2283533)
Outline: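 Differentiated HepaRG cells exposed 48 hr in serum-free induction medium to eight half-log concentrations up to 100 uM (0.5% DMSO), duplicate; TGFB1 mRNA by TaqMan qRT-PCR normalised to ACTB, GAPDH, POLR2A; bidirectional fit against DMSO.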

TIMP1, TIMP1 (gene 7076) = assay: LTEA_HepaRG_TIMP1: Life Technologies and Expression Analysis (LTEA) Assay for TIMP1 using HepaRG (AID 2283534);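 note: TaqMan qRT-PCR signal normalized to ACTB GAPDH and POLR2A housekeeping genes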
Outline: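 Differentiated HepaRG cells exposed 48 h in serum-free induction medium, duplicates, eight half-log concentrations from 100 uM in 0.5% DMSO. TIMP1 mRNA by qRT-PCR normalized to ACTB, GAPDH, POLR2A; bidirectional fitting against DMSO.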

[17] = read-out: Nuclear factor NF-kappa-B p105 subunit (Homo sapiens) (UniProt P19838); assay: LTEA_HepaRG_NFKB1: Life Technologies and Expression Analysis (LTEA) Assay for Nuclear Factor Kappa B Subunit 1 (NFKB1) using HepaRG (AID 2283521);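 note: TaqMan qRT-PCR transcript normalised to ACTB GAPDH and POLR2A housekeeping genes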
Outline: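 Differentiated human HepaRG cells in serum-free induction medium with 0.5% DMSO were exposed for 48 h to eight half-log concentrations, top 100 uM, in duplicate. NFKB1 mRNA measured by Fluidigm TaqMan qRT-PCR, normalised to ACTB, GAPDH and POLR2A; bidirectional fit versus DMSO.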

Measured: outcome

Chain of Nuclear factor erythroid 2-related factor 2 (Homo sapiens) (Q16236 whole entry, looked up): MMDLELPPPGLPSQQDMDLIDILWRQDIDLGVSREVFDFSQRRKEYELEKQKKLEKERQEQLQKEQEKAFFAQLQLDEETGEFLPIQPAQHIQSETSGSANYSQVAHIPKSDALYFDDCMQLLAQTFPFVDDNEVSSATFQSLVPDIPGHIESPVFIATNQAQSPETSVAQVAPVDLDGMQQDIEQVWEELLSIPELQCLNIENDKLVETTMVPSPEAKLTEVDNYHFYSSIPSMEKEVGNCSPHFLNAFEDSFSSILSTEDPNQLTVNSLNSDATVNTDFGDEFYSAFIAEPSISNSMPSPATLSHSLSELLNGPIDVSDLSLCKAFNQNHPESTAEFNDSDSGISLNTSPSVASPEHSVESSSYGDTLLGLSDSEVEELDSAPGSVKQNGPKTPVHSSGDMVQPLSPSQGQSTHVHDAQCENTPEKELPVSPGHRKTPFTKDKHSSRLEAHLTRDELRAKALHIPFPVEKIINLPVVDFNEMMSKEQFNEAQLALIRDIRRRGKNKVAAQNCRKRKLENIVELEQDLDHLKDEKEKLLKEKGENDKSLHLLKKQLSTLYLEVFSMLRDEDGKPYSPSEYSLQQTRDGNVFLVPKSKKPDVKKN
Chain of Signal transducer and activator of transcription 3 (Homo sapiens) (P40763 whole entry, looked up): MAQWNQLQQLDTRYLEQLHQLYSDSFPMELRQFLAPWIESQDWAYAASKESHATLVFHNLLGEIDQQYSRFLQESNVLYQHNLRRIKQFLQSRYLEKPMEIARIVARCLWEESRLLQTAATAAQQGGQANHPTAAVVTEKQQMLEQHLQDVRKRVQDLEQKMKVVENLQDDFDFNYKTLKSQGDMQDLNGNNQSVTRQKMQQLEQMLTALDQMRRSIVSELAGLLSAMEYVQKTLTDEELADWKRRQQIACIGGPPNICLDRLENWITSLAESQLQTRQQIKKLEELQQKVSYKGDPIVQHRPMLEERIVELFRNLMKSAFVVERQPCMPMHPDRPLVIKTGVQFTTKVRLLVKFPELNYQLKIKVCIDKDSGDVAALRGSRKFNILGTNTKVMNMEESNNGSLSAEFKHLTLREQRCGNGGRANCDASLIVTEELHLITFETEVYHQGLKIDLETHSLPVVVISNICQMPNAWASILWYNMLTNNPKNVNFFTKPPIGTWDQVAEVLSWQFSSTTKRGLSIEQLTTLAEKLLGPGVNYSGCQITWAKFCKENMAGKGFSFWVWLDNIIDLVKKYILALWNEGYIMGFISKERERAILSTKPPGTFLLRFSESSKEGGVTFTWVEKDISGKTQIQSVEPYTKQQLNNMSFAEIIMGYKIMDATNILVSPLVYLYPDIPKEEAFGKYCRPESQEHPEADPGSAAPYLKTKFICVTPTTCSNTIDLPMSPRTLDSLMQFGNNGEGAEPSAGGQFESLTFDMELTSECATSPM
Chain of Nuclear factor NF-kappa-B p105 subunit (Homo sapiens) (P19838 whole entry, looked up): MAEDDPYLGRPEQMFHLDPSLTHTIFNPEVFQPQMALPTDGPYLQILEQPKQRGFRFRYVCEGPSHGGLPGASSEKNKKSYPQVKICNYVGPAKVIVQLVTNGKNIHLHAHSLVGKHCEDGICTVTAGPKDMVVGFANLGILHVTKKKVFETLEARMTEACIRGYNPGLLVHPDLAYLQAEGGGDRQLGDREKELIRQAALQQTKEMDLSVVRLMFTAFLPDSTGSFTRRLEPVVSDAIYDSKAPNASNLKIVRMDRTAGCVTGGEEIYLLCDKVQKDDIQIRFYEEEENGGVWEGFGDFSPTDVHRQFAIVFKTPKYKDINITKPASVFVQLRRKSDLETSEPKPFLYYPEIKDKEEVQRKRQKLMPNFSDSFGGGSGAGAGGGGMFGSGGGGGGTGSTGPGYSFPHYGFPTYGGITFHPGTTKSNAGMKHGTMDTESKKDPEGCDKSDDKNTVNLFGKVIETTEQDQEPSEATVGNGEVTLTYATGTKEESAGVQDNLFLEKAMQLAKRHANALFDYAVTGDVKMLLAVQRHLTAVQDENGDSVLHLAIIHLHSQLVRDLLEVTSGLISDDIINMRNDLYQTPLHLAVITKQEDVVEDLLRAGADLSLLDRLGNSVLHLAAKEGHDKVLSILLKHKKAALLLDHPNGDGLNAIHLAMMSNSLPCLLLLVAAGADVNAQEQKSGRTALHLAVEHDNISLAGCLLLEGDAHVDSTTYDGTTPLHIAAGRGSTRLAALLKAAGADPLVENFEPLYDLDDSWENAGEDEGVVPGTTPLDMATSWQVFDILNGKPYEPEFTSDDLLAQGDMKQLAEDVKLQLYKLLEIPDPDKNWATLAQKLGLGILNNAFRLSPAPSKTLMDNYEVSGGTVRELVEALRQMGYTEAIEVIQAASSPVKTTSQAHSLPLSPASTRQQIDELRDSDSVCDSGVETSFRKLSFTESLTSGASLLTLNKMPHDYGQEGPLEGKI

CCO[Si](CCCNC(N)=O)(OCC)OCC
not listed: [17]
inactive: all other assays above

CCCCCCCC[Si](OCC)(OCC)OCC
inactive: all assays above

CCN(Cc1cccc(S(=O)(=O)O)c1)c1ccc(C(=C2C=CC(=[N+](CC)Cc3cccc(S(=O)(=O)O)c3)C=C2)c2ccccc2S(=O)(=O)[O-])cc1
inactive: all assays above
